Measured values as given in PubChem BioAssay (NCATS).
Inconclusive results are not listed. Active and inactive are the calls of the source. Calls follow the shape of the dose curve; as a rule, active = well fitted curve in the direction sought with a large enough effect; inconclusive = small, poorly fitted or top-dose-only effect, or another doubt; inactive = no such curve, though single readings can be large; an effect the other way counts as inactive or inconclusive.

What was measured:
[1] = target: Calcium and integrin-binding protein 1 (Homo sapiens) (UniProt Q99828); experiment: Primary qHTS for Identification of Calcium Integrin Binding Protein 1 (CIB1) Competitor (AID 1508620);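 also: GST tagged CIB1 binding a fluorescein labelled alphaIIb integrin peptide tracer; top concentration of the series differs between compounds; % is scaled to controls: 0 for no effect and ±100 for the full control effect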
Chain of Calcium and integrin-binding protein 1 (Homo sapiens) (Q99828 whole entry, looked up): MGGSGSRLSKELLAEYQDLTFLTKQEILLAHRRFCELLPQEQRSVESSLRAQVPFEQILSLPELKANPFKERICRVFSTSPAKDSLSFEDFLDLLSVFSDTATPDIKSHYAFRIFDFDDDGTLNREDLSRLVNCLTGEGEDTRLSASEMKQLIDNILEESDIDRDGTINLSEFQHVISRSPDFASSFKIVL
In short: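 Fluorescence polarization competition: CIB1-GST (1 uM final) preincubated with compound 15 min at room temperature, then FITC-labeled alphaIIb peptide (100 nM final) added for another 15 min. Polarization read at Ex 480/Em 540.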

[2] = target: Glutathione peroxidase 1 (Homo sapiens) (UniProt P07203); experiment: Primary qHTS Assay for Inhibitors of Recombinant Selenoprotein Glutathione Peroxidase 1 (GPX1) (AID 1845191); also: nearly all actives have a fitted effect of over 65% in size
Chain of Glutathione peroxidase 1 (Homo sapiens) (P07203 whole entry, looked up): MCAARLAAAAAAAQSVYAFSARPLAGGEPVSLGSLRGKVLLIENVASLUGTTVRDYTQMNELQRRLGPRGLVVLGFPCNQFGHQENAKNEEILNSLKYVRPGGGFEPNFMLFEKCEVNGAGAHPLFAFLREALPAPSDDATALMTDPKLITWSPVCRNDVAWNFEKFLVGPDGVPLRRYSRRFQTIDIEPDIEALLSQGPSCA
In short: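 GPX1 10 nM, GR 100 nM, GSH 1 mM, NADPH 0.5 mM, CHP 0.5 mM (final). 30-min cpd preincubation, RT. Ex340/Em450 read t=0, t=15 min.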

[3] = target: Phospholipid hydroperoxide glutathione peroxidase GPX4 (Homo sapiens) (UniProt P36969); experiment: Primary qHTS Assay for Inhibitors of Recombinant Selenoprotein Glutathione Peroxidase 4 (GPX4) (AID 1845192); also: nearly all actives have a fitted effect of over 65% in size
Chain of Phospholipid hydroperoxide glutathione peroxidase GPX4 (Homo sapiens) (P36969 whole entry, looked up): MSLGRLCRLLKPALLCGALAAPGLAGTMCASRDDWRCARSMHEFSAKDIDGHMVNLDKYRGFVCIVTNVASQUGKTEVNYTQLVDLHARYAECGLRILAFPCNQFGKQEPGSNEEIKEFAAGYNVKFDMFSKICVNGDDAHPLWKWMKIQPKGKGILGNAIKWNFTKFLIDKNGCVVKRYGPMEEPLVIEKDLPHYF
In short: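 qHTS, GR-coupled: GPX4 200 nM + cpd 30 min RT → GSH 1 mM, NADPH 0.5 mM, GR 100 nM → CHP 0.5 mM start; fluor 340/450 at t0 and t15 min; no-enzyme wells as control.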

[4] = test system: HaCat; experiment: Cytotoxic Profiling of Annotated Libraries Using Quantitative High-Throughput Screening (AID 1296008); conditions: Five cell lines viability, CellTiter-Glo ATP luminescence, 48-72 h; max response: active compounds read low; also: nearly all actives have a fitted effect of over 60% in size; as to max response: % is scaled to controls: 0 for no effect and ±100 for the full control effect
In short: (§1)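 Compounds were pin-transferred onto cells and incubated 48 or 72 hr at 37 degree Celsius, 95% humidity. CellTiter-Glo was added, plates sat 10 min at room temperature, then ATP-coupled luminescence was imaged as the viability read-out.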

[5] = test system: NIH3T3; experiment: as above; conditions: Five cell lines viability, CellTiter-Glo ATP luminescence, 48-72 h; max response: active compounds read low
In short: as §1

[6] = test system: Zika virus NS2B-NS3 protease (linked construct); experiment: Primary screen NINDS Rhodamine qHTS for Zika virus inhibitors (AID 1347160); also: nearly all actives have a fitted effect of over 55% in size
In short: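 Each compound, titrated, sat 15 min with 25 nM linked protease before 1.5 microM Rhodamine110 substrate went in. Fluorescence gain over the next 15 min, in pH 8.0 Tris with Tween 20, gave Hill-fitted curves.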

[7] = target: Luciferin 4-monooxygenase (Photinus pyralis) (UniProt P08659); experiment: Primary firefly luciferase (FLuc) qHTS assay for identification of artifact compounds. (AID 1845220); conditions: outcome: dose series up to 54.1 µM unless noted; also: nearly all actives have a fitted effect of over 60% in size
In short: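 In this counter-screen for luciferase artifacts, test compounds met substrate (10 uM each luciferin and ATP) before 10 nM enzyme started the reaction. Light output was measured 5 min later.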

[8] = Primary fluorescence-based thiol-reactive (MSTI) qHTS assay for identification of artifact compounds. (AID 1845221);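 also: thiol-reactive compounds lower the probe fluorescence signal; nearly all actives have a fitted effect of over 65% in size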
In short: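 Curve-fitted percent inhibition (4-parameter Hill) derived from fluorescence, Ex 525/Em 598 nm, scaled with Acetyl-MSTI and MSTI; 1 h incubation at room temperature.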

[9] = test system: Nanoluciferase (engineered Oplophorus gracilirostris luciferase); experiment: Primary Nanoluciferase (NLuc) qHTS assay for identification of artifact compounds. (AID 1845222);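 also: NLuc secreted into diluted conditioned medium of S16 cells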
In short: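 Using secreted nanoluciferase in S16 culture medium (0.22 um filtered, 1:55 dilution), compounds were preincubated 15 min at RT. Signal was generated with Nano-Glo reagent (1:100) over 5 min.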

[10] = Primary redox qHTS assay for identification of artifact compounds. (AID 1845223);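 also: 0% = DMSO and 100% = reference compound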
In short: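 Redox-cycling detection via DTT (250 uM final) oxidation coupled to Amplex Red (25 uM)/HRP (250 mU/mL) in HBSS. 15 min preincubation plus 30 min after DTT, room temperature. Ex/Em 525/598 nm; 4-parameter Hill fit against DMSO and 10 uM DA3003.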

[11] = test system: JEG-3; experiment: Primary qHTS to identify gynecologic anti-cancer compounds using libraries of approved drugs and bioactive compounds (AID 1345084); conditions: Gynecologic cancer cell panel viability, ATPlite luminescence, 48 h; series mostly up to 57.5 µM; also: % is scaled to controls: 0 for no effect and ±100 for the full control effect; nearly all actives have a fitted effect of over 55% in size
In short: (§2)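 Cytotoxicity screen measuring ATP content by luciferase luminescence. Each compound is applied at five concentrations for 48 h at 37 C with 5% CO2.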

[12] = test system: OV90; experiment: as above; conditions: Gynecologic cancer cell panel viability, ATPlite luminescence, 48 h; series mostly up to 57.5 µM
In short: as §2

[13] = test system: CAOV3; experiment: as above; conditions: Gynecologic cancer cell panel viability, ATPlite luminescence, 48 h; series mostly up to 57.5 µM
In short: as §2

[14] = test system: CASKI; experiment: as above; conditions: Gynecologic cancer cell panel viability, ATPlite luminescence, 48 h; series mostly up to 57.5 µM
In short: as §2

[15] = test system: Es-2; experiment: as above; conditions: Gynecologic cancer cell panel viability, ATPlite luminescence, 48 h; series mostly up to 57.5 µM
In short: as §2

[16] = test system: Hek293T; experiment: as above; conditions: Gynecologic cancer cell panel viability, ATPlite luminescence, 48 h, control line for the selectivity index; series mostly up to 57.5 µM
In short: as §2

[17] = test system: PA-1; experiment: as above; conditions: Gynecologic cancer cell panel viability, ATPlite luminescence, 48 h; series mostly up to 57.5 µM
In short: as §2

[18] = test system: Tov-21-G; experiment: as above; conditions: Gynecologic cancer cell panel viability, ATPlite luminescence, 48 h; series mostly up to 57.5 µM
In short: as §2

[19] = test system: Tov112D; experiment: as above; conditions: Gynecologic cancer cell panel viability, ATPlite luminescence, 48 h; series mostly up to 57.5 µM
In short: as §2

[20] = test system: C33A; experiment: as above; conditions: Gynecologic cancer cell panel viability, ATPlite luminescence, 48 h; series mostly up to 57.5 µM
In short: as §2

Cc1ncc(OC[C@@]2(c3cccc(F)c3)C[C@H]2C(=O)Nc2ccc(F)cn2)c(C)n1
inactive: Potency [1] | Potency [2] | Potency [3] | outcome [4] | outcome [5]

C/C(=C\c1csc(C)n1)[C@@H]1C[C@@H]2O[C@@H]2CCC[C@H](C)[C@H](O)[C@@H](C)C(=O)C(C)(C)[C@@H](O)CC(=O)O1
inactive: Potency [6] | Potency [1] | Potency [2] | Potency [3] | outcome [7] | Potency [8] | Potency [9] | Potency [10] | Potency [11] | Potency [12]

CN1CN(c2ccccc2)C2(CCN(CCCC(=O)c3ccc(F)cc3)CC2)C1=O
inactive: Potency [6] | Potency [1] | Potency [2] | Potency [3] | outcome [7] | Potency [8] | Potency [9] | Potency [10] | max response [4] 2.53% | Potency [13] | Potency [14] | Potency [15] | Potency [16] | Potency [11] | Potency [17] | Potency [18] | Potency [19]

CC(=O)O[C@H]1C(=O)[C@]2(C)C(O)C[C@H]3OC[C@@]3(OC(C)=O)[C@H]2[C@H](OC(=O)c2ccccc2)[C@]2(O)C[C@H](O)C(C)=C1C2(C)C (stereo not given in full)
inactive: Potency [6] | Potency [1] | outcome [7] | Potency [9] | Potency [10] | max response [4] -29.4% | max response [5] -3.65% | Potency [20] | Potency [13] | Potency [15] | Potency [16] | Potency [11] | Potency [12] | Potency [17] | Potency [18] | Potency [19]

COc1ccc(C23CCC(=O)C=C2N(C)CC3)cc1OC (stereo not given)
inactive: Potency [6] | Potency [1] | Potency [2] | Potency [3] | outcome [7] | Potency [9] | Potency [10] | max response [5] -27.9% | Potency [20] | Potency [13] | Potency [15] | Potency [16] | Potency [12] | Potency [17] | Potency [18] | Potency [19]

Cc1ccc(-n2nccn2)c(C(=O)N2CCN(c3nc4cc(Cl)ccc4o3)CCC2C)c1 (stereo not given)
inactive: Potency [6] | Potency [1] | outcome [7] | Potency [8] | Potency [9] | outcome [4] | outcome [5] | Potency [20] | Potency [13] | Potency [14] | Potency [15] | Potency [16] | Potency [11] | Potency [12] | Potency [18] | Potency [19]
